From PubChem BioAssay (Tox21)
Records with an inconclusive call do not appear. The source made the active and inactive calls. Unless noted, calls come from the whole dose curve; as a rule, active = well fitted curve in the direction sought with a large enough effect in the repeat runs; inconclusive = weak or mixed curves; inactive = no such curve, though single readings can be large; an effect the other way counts as inactive or inconclusive.

How the values were obtained:
[1] = qHTS assay for small molecule agonists of the p53 signaling pathway (AID 651631; calls by dose curve; note: nearly all actives have a fitted effect of over 15% in size)
In short: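 Stably transfected HCT-116 cells (beta-lactamase behind p53 response elements) get compounds after a 5 h settling period; 16 h later at 37 °C, FRET substrate is loaded and fluorescence read after 2 h.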

[2] = qHTS assay for small molecules that induce genotoxicity in human embryonic kidney cells expressing luciferase-tagged ATAD5 (AID 651632); note: nearly all actives have a fitted effect of over 15% in size
In short: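 A rise in luciferase signal from ATAD5-tagged HEK293T cells marks genetic stress. Cells were exposed to compounds for 16 hr at 37C, 5% CO2, then luciferase was quantified after a 30 min room-temperature incubation with Amplite.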

[3] = qHTS assay for small molecule agonists of the p53 signaling pathway - cell viability (AID 651633; calls by dose curve;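 note: p53RE-bla HCT reporter cells with a stable beta-lactamase p53 reporter; series mostly up to about 83 µM; nearly all actives have a fitted effect of over 30% in size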)
In short: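 p53RE-bla cells, seeded at 4,000 per well and rested 5 h at 37 C/5% CO2, received compounds in DMSO for 16 h at 37 C. CellTiter-Glo was then added, and luminescence was read after 30 min at room temperature to gauge cytotoxicity.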

[4] = qHTS assay for small molecules that induce genotoxicity in human embryonic kidney cells expressing luciferase-tagged ATAD5 - cell viability (AID 651634; calls by dose curve; note: nearly all actives have a fitted effect of over 25% in size)
In short: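 Cytotoxicity counter-readout: after 15.5 hr compound treatment at 37C, live-cell protease activity in ATAD5-luciferase HEK293T cells measured by CellTiter-Fluor fluorescence, 30 min development at 37C.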

[5] = qHTS assay for small molecule disruptors of the mitochondrial membrane potential - cell viability (AID 720634; calls by dose curve;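 note: human HepG2 liver cancer cells; series mostly up to about 83 µM; nearly all actives have a fitted effect of over 20% in size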)
In short: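 Cytotoxicity was quantified from ATP content by CellTiter-Glo luminescence in the same wells as the MMP dye read-out. HepG2 (2,000 cells/well) were plated overnight and exposed to compounds for 1 hr at 37 C.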

[6] = qHTS assay for small molecule disruptors of the mitochondrial membrane potential (AID 720635); note: potency is the fitted concentration of half-maximal effect
In short: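 HepG2 cells (2,000/well) attached overnight at 37C, then took compound for 1 hr at 37C, 5% CO2. Mito-MPS dye was added for 30 min; fluorescence was read at 490/535 nm (monomers) and 540/590 nm (aggregates).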

[7] = qHTS assay to test for compound auto fluorescence at 590 nm (red) in HepG2 cells (AID 720674)
In short: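 Rose Bengal sodium served as the red fluorophore standard. HepG2 monolayers (overnight attachment, MEM with 10% FBS) were exposed to test compounds for 1 hr at 37 C and read at Ex 540/Em 590 nm.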

[8] = qHTS assay to test for compound auto fluorescence at 535 nm (green) in HepG2 cells (AID 720675)
[9] = qHTS assay to test for compound auto fluorescence at 460 nm (blue) in HEK293 cells (AID 720678)
In short: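 Blue read-out at excitation 405 nm and emission 460 nm follows overnight compound exposure of HEK293 cells at 37C in 5% CO2. Activity is given as auto fluorescence equivalency to triamterene.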

[10] = qHTS assay to test for compound auto fluorescence at 590 nm (red) in HEK293 cells (AID 720679)
In short: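 Red channel, Ex/Em 540/590nm; signal expressed as equivalency to Rose Bengal sodium. HEK293, 2,000 cells/well, 10% dialyzed FBS; 23 nL compound pinned after 4-5 hr attachment; overnight 37C/5% CO2 before reading.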

[11] = qHTS assay to test for compound auto fluorescence at 535 nm (green) in HEK293 cells (AID 720680)
[12] = qHTS assay to test for compound auto fluorescence at 460 nm (blue) in HEK293 cell free culture (AID 720681)
In short: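 Test compounds were pinned into cell-free culture medium (DMEM with 10% FBS) and fluorescence was read directly at Ex/Em 405/460 nm. Signals were expressed as fluorescence equivalents of triamterene, with DMSO vehicle as control.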

[13] = qHTS assay to test for compound auto fluorescence at 535 nm (green) in HEK293 cell free culture (AID 720682)
In short: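 Using fluorescein as calibrant, autofluorescence was quantified at 485/535 nm in cell-free DMEM containing 10% FBS after pintool addition of compound or vehicle.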

[14] = qHTS assay to test for compound auto fluorescence at 590 nm (red) in HEK293 cell free culture (AID 720683)
In short: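 Tox21 10K library compounds were pinned into cell-free DMEM with 10% FBS and fluorescence was read at excitation 540 nm. Activity is expressed as Rose Bengal sodium equivalency.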

[15] = qHTS assay to test for compound auto fluorescence at 590 nm (red) in HepG2 cell free culture (AID 720684)
In short: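 Readout: intrinsic compound fluorescence at 590 nm emission after 540 nm excitation, scaled to Rose Bengal sodium. Matrix was cell-free MEM with 10% FBS; DMSO vehicle wells served as control.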

[16] = qHTS assay to test for compound auto fluorescence at 535 nm (green) in HepG2 cell free culture (AID 720686)
[17] = molecular target: Glucocorticoid receptor (Homo sapiens) (UniProt P04150); test: qHTS assay to identify small molecule agonists of the glucocorticoid receptor (GR) signaling pathway (AID 720691; active = well fitted activation curve with a large enough effect in the signal ratio in the repeat runs, not every such curve was filed as active; the % refers to the signal ratio)
Glucocorticoid receptor (Homo sapiens), sequence (P04150 whole entry, looked up): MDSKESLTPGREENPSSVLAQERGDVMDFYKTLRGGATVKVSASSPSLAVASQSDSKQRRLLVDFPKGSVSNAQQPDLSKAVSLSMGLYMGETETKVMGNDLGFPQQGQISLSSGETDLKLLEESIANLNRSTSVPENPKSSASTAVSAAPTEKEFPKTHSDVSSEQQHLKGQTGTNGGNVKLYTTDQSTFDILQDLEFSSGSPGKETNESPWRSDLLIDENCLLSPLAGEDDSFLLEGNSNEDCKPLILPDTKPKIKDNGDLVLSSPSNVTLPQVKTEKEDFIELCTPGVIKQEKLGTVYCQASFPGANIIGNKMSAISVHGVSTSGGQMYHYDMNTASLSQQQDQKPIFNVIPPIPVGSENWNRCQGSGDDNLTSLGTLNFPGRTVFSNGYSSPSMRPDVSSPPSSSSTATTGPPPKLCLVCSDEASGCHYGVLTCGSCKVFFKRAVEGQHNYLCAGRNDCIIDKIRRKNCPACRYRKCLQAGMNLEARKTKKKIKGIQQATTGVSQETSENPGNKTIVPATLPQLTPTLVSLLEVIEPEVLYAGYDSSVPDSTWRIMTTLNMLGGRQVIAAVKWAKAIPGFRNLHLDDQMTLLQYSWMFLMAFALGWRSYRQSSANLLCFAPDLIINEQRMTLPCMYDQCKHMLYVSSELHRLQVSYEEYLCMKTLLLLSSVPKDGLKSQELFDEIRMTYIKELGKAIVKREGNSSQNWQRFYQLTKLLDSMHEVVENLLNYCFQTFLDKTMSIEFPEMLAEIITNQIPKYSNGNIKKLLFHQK
In short: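 Agonist-mode qHTS in HeLa cells stably expressing a glucocorticoid-response-element beta-lactamase reporter. Fluorescence intensity read with FRET substrate (2 h, room temperature) after 18 h compound treatment at 37 C.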

[18] = qHTS assay to test for compound auto fluorescence at 460 nm (blue) in HepG2 cell free culture (AID 720685)
In short: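 Cell-free plates of MEM plus 10% FBS received 23 nL compound or DMSO vehicle; blue-channel (405/460 nm) intensity scored against triamterene as reference fluorophore.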

[19] = qHTS assay to test for compound auto fluorescence at 460 nm (blue) in HepG2 cells (AID 720687)
In short: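 Cells (2,000/well in MEM with 10% FBS) attached overnight at 37 C, then were exposed to compound or DMSO for 1 hr at 37 C, 5% CO2. Fluorescence read at Ex/Em 405/460 nm, expressed as triamterene-equivalent signal.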

[20] = molecular target: Glucocorticoid receptor (Homo sapiens) (UniProt P04150); test: qHTS assay to identify small molecule antagonists of the glucocorticoid receptor (GR) signaling pathway (AID 720692; active = well fitted inhibition curve with a large enough effect in the signal ratio in the repeat runs, not every such curve was filed as active; the % refers to the signal ratio)
In short: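 Inhibition of dexamethasone-driven (5 nM final) beta-lactamase expression was measured in GRE-reporter HeLa cells over 18 h at 37C. Fluorescence was read after 2 h with the B/G FRET substrate at room temperature.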
% is set by controls: 0 for no effect and ±100 for the full control effect.

CCOC(=O)OCC/C(SC(=O)OCC)=C(\C)N(C=O)Cc1cnc(C)nc1N
inactive: outcome [1] | outcome [2] | outcome [3] | Potency [4] | outcome [5] | Potency [6] | outcome [7] | outcome [8] | outcome [9] | outcome [10] | outcome [11] | outcome [12] | outcome [13] | outcome [14] | outcome [15] | outcome [16] | Potency [17]

NS(=O)(=O)c1cc2c(cc1Cl)NC(CC1CCCC1)NS2(=O)=O (stereo not given)
inactive: outcome [1] | outcome [2] | outcome [3] | Potency [4] | outcome [5] | Potency [6] | fluorescence, relative to Rose Bengal [7] -0.14% [at 18.6 µM] | fluorescence, % of triamterene [9] -0.024% [at 18.6 µM] | fluorescence, % of fluorescent control [10] -0.246% [at 18.6 µM] | fluorescence, % of fluorescein [11] 0.0502% [at 18.6 µM] | fluorescence, % of fluorescent control [12] -0.0459% [at 18.6 µM] | activity change [13] 0.104% [at 18.6 µM] | fluorescence, % of fluorescent control [14] -0.0938% [at 18.6 µM] | fluorescence, % of fluorescent control [18] -0.0354% [at 18.6 µM] | fluorescence, % of fluorescein control [16] -0.0012% [at 18.6 µM] | fluorescence, % of fluorescent control [19] 0.11% [at 18.6 µM] | Potency [17]

Cc1ccccc1C(=O)N1CC/C(=N\OS(=O)(=O)O)c2ccc(Cl)cc21
inactive: outcome [1] | outcome [2] | outcome [3] | Potency [4] | outcome [5] | Potency [6] | outcome [7] | outcome [8] | outcome [10] | outcome [11] | outcome [12] | outcome [13] | outcome [14] | outcome [18] | outcome [16] | outcome [19] | Potency [17] | outcome [20]

Cc1cc(C)cc([N+](=O)[O-])c1
inactive: outcome [1] | outcome [2] | outcome [3] | Potency [4] | outcome [5] | Potency [6] | outcome [7] | outcome [9] | outcome [10] | outcome [11] | outcome [12] | outcome [13] | outcome [14] | outcome [15] | outcome [18] | outcome [16] | Potency [17] | outcome [20]

O=C1c2ccccc2-c2ccccc21
inactive: outcome [1] | outcome [2] | outcome [3] | Potency [4] | outcome [5] | outcome [7] | outcome [8] | outcome [9] | outcome [10] | outcome [11] | outcome [12] | outcome [13] | outcome [14] | outcome [15] | outcome [18] | outcome [16] | outcome [19] | Potency [17]
active: Potency [6] 55.9 µM

CCCCC(C)C(=O)O (stereo not given)
inactive: outcome [1] | outcome [2] | outcome [3] | Potency [4] | outcome [5] | Potency [6] | outcome [7] | outcome [8] | outcome [9] | outcome [10] | outcome [11] | outcome [12] | outcome [13] | outcome [14] | outcome [15] | outcome [18] | outcome [16]

C=CCOc1cc(Cl)ccc1C(=O)NCCN(CC)CC
inactive: outcome [1] | outcome [2] | outcome [3] | Potency [4] | outcome [5] | outcome [7] | outcome [8] | outcome [9] | outcome [10] | outcome [11] | outcome [12] | outcome [13] | outcome [14] | outcome [15] | outcome [16] | Potency [17] | outcome [20]

CCCO
inactive: outcome [1] | outcome [2] | outcome [3] | Potency [4] | Potency [6] | outcome [7] | outcome [8] | outcome [9] | outcome [10] | outcome [11] | outcome [13] | outcome [14] | outcome [15] | outcome [18] | outcome [16] | outcome [19] | Potency [17] | outcome [20]

CO[Si](CCCS)(OC)OC
inactive: outcome [1] | outcome [2] | outcome [3] | Potency [4] | outcome [5] | outcome [7] | outcome [8] | outcome [9] | outcome [10] | outcome [11] | outcome [13] | outcome [14] | outcome [15] | outcome [18] | outcome [16] | outcome [19] | Potency [17] | outcome [20]

CCN(CCO)c1cccc(C)c1
inactive: outcome [1] | outcome [2] | outcome [3] | Potency [4] | outcome [5] | outcome [7] | outcome [9] | outcome [10] | outcome [11] | outcome [13] | outcome [14] | outcome [15] | outcome [18] | outcome [16] | outcome [19]

C1=CCC(c2ccccc2)CC1 (stereo not given)
inactive: outcome [1] | outcome [2] | outcome [3] | Potency [4] | Potency [6] | outcome [7] | outcome [8] | outcome [9] | outcome [10] | outcome [11] | outcome [12] | outcome [13] | outcome [14] | outcome [15] | outcome [18] | outcome [16] | outcome [19] | Potency [17]

NS(=O)(=O)c1ccccc1OC(F)(F)F
inactive: outcome [1] | outcome [2] | outcome [3] | Potency [4] | outcome [7] | outcome [8] | outcome [9] | outcome [10] | outcome [11] | outcome [12] | outcome [13] | outcome [14] | outcome [15] | outcome [18] | outcome [16] | outcome [19]

CCCCCCCCCCCCCCCC(=O)NCCO
inactive: outcome [1] | outcome [2] | outcome [3] | Potency [4] | outcome [5] | outcome [8] | outcome [10] | outcome [11] | outcome [12] | outcome [13] | outcome [14] | outcome [15] | outcome [18] | outcome [16]

CC(=O)OC(C(=O)c1ccccc1)c1ccccc1 (stereo not given)
inactive: outcome [1] | outcome [2] | outcome [3] | Potency [4] | outcome [5] | outcome [8] | outcome [10] | outcome [11] | outcome [13] | outcome [14] | outcome [15] | outcome [18] | outcome [16] | outcome [19] | Potency [17]

Nc1cc(S(=O)(=O)O)ccc1S(=O)(=O)O
inactive: outcome [1] | outcome [2] | outcome [3] | Potency [4] | outcome [5] | outcome [7] | outcome [8] | outcome [10] | outcome [11] | outcome [12] | outcome [13] | outcome [14] | outcome [15] | outcome [18] | outcome [16] | outcome [19] | Potency [17] | outcome [20]
